Test systems include SK-MEL-2 melanoma; EKVX NSCLC; UO-31 renal; TK-10 renal; ACHN renal; CAKI-1 renal; A498 renal; CCRF-CEM leukemia; MOLT-4 leukemia; SR leukemia; RPMI-8226 leukemia; OVCAR-8 ovarian; OVCAR-5 ovarian; OVCAR-4 ovarian; SK-OV-3 ovarian; IGROV1 ovarian; OVCAR-3 ovarian; HS 578T breast; NCI/ADR-RES ovarian.
Common to all, as to experiment: NCI-60 one-dose screen, 48 h (100 = growth as untreated, 0 = no growth, -100 = all killed)
What all share (details): 10 µM unless noted

Each structure is given as a SMILES string. Compounds without any hit were thinned out: in the full panel of roughly 83,000, 20% have a hit.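 Assay: single dose, 48 h. Readout: percent growth (0 = no net growth; negative = cell death). Active: <10.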 Unmarked numbers belong to inactive results. Activity calls are given as the source filed them.

For `COc1ccc2c(c1)C(Sc1ccc(Cl)cc1)c1c(nc(N)c(C#N)c1N)O2` (stereo unspecified), the growth in the assay with SK-MEL-2 melanoma is 79.5%; with EKVX NSCLC, 43.8%; in the assay on UO-31 renal it was 26.5%; in the assay with TK-10 renal, 99.1%; in the assay on ACHN renal it was 60.1%; in the assay on CAKI-1 renal, 51.9%. Besides, the growth in the assay with A498 renal is 84.4%; in the assay on CCRF-CEM leukemia it was -10.6% (active); in the assay with MOLT-4 leukemia it was -1.37% (active); with SR leukemia, -3.94% (active); in the assay with RPMI-8226 leukemia, 29.4%; with OVCAR-8 ovarian it was 73.6%. Also, the growth in the assay on OVCAR-5 ovarian was 108%; in the assay with OVCAR-4 ovarian it was 73.5%; with SK-OV-3 ovarian, 107%; in the assay on IGROV1 ovarian it was 25.9%; in the assay on OVCAR-3 ovarian, 93.2%; in the assay on HS 578T breast, 45.8%. In addition, in the assay with NCI/ADR-RES ovarian, the growth is 73.6%.

`Cc1cccc(NCC(=O)N2CCN(c3ncnc4c3cnn4-c3ccccc3)CC2)c1`: the growth with SK-MEL-2 melanoma was 46.7%; in the assay on EKVX NSCLC, 53.7%; with UO-31 renal it was 34.3%; in the assay on TK-10 renal it was 93.8%; with ACHN renal it was 45.4%; in the assay on CAKI-1 renal, 47.8%. Moreover, the growth in the assay on A498 renal was 108%; in the assay with CCRF-CEM leukemia, 62.7%; in the assay on MOLT-4 leukemia, 58.2%; in the assay with SR leukemia, 22.7%; with RPMI-8226 leukemia, 75.7%; with OVCAR-8 ovarian it was 65.2%. In addition, the growth in the assay on OVCAR-5 ovarian is 83.8%; in the assay with OVCAR-4 ovarian, 51.6%; with SK-OV-3 ovarian, 67.1%; in the assay with IGROV1 ovarian, 59.4%; with HS 578T breast, 60.4%; in the assay with NCI/ADR-RES ovarian, 60.6%.

Regarding `CN1C(=O)C2(C(C#N)=C(c3ccc(Cl)cc3)Nc3c2c(-c2ccccc2)nn3-c2ccccc2)c2ccccc21` (stereo unspecified), the growth in the assay on SK-MEL-2 melanoma was 89.8%; in the assay on EKVX NSCLC, 80.7%; in the assay on TK-10 renal it was 103%; with ACHN renal it was 89.5%; in the assay on CAKI-1 renal, 71%; with A498 renal, 144%. Besides, the growth in the assay on CCRF-CEM leukemia is 75.6%; in the assay with MOLT-4 leukemia, 64.4%; in the assay with SR leukemia, 29.6%; with RPMI-8226 leukemia, 60.3%; in the assay with OVCAR-8 ovarian, 98.5%; with OVCAR-5 ovarian, 96%. Besides, the growth in the assay with OVCAR-4 ovarian was 96.1%; in the assay with SK-OV-3 ovarian, 99.2%; with IGROV1 ovarian it was 98%; in the assay on OVCAR-3 ovarian it was 112%; with HS 578T breast, 65.3%; in the assay with NCI/ADR-RES ovarian, 78.8%.

In the case of `COc1ccc(-c2nc3ccc(-c4nnc(SCc5ccccc5)o4)cc3[nH]2)cc1OC`, the growth with SK-MEL-2 melanoma is 66.4%; in the assay on EKVX NSCLC, 58.1%; in the assay with TK-10 renal it was 23%; in the assay with ACHN renal it was -45.4% (active); in the assay on CAKI-1 renal it was 16.2%; with A498 renal, 117%. Besides, the growth in the assay with CCRF-CEM leukemia was 76.4%; with MOLT-4 leukemia, 78.8%; with SR leukemia, 56.3%; in the assay on RPMI-8226 leukemia, 44.5%; with OVCAR-8 ovarian it was 6.86% (active); with OVCAR-5 ovarian it was 34.2%. The growth with OVCAR-4 ovarian was -45.4% (active); in the assay with SK-OV-3 ovarian, 62.9%; with IGROV1 ovarian, 42.8%; in the assay with OVCAR-3 ovarian, 10.7%; in the assay with HS 578T breast, 2.46% (active); with NCI/ADR-RES ovarian it was 7.16% (active).

With `Clc1ccc(Nc2nnc(-c3c[nH]c4ccccc34)o2)cc1`, the growth in the assay with SK-MEL-2 melanoma is 95.8%; in the assay with EKVX NSCLC, 55.3%; in the assay on UO-31 renal, 49.7%; in the assay on TK-10 renal it was 121%; in the assay with ACHN renal it was 74.4%; in the assay with CAKI-1 renal, 50.8%. The growth in the assay on A498 renal is 120%; in the assay on CCRF-CEM leukemia it was 10.9%; in the assay with MOLT-4 leukemia, 9.41% (active); with SR leukemia it was 49.6%; in the assay with RPMI-8226 leukemia it was 28.6%; in the assay with OVCAR-8 ovarian it was 86.1%. Besides, the growth in the assay on OVCAR-5 ovarian was 101%; with OVCAR-4 ovarian, 78.6%; in the assay on SK-OV-3 ovarian it was 72.2%; in the assay on IGROV1 ovarian it was 47.3%; in the assay with OVCAR-3 ovarian, 102%; in the assay with HS 578T breast, 82.5%. The growth in the assay with NCI/ADR-RES ovarian is 50.7%.

As for `COc1ccc(-c2cc(C(=O)Oc3ccc(C=O)cc3OC)nn2-c2ccc(S(C)(=O)=O)cc2)cc1`, the growth is 110% in the assay with SK-MEL-2 melanoma; 98% with EKVX NSCLC; 78.2% with UO-31 renal; 147% with TK-10 renal; 106% with ACHN renal; 98.3% with CAKI-1 renal. Besides, the growth with A498 renal was 126%; with CCRF-CEM leukemia it was 83.6%; in the assay on MOLT-4 leukemia, 86.6%; in the assay with SR leukemia it was 84.9%; with RPMI-8226 leukemia, 70.4%; with OVCAR-8 ovarian it was 103%. Also, the growth in the assay with OVCAR-5 ovarian was 125%; in the assay with OVCAR-4 ovarian it was 89.7%; in the assay with SK-OV-3 ovarian it was 122%; in the assay on IGROV1 ovarian, 112%; in the assay on OVCAR-3 ovarian, 93.4%; in the assay on HS 578T breast, 112%. The growth in the assay on NCI/ADR-RES ovarian is 101%.

Consider `Cn1cc(-c2cc(N)n3nc(-c4c[nH]c5ccccc45)cc3n2)c2ccccc21`, for which the growth in the assay with SK-MEL-2 melanoma is -88.2% (active); with EKVX NSCLC, -96.1% (active); in the assay with UO-31 renal, -83.5% (active); in the assay on TK-10 renal, -93.4% (active); in the assay on ACHN renal, -100% (active); in the assay with CAKI-1 renal, -100% (active). The growth in the assay with A498 renal is -90.4% (active); with CCRF-CEM leukemia, -20.6% (active); with MOLT-4 leukemia, 9.25% (active); with SR leukemia, 12.1%; in the assay on OVCAR-8 ovarian, -83% (active); in the assay with OVCAR-5 ovarian it was -79% (active). Moreover, the growth in the assay with OVCAR-4 ovarian was -34.7% (active); in the assay with SK-OV-3 ovarian, -95.1% (active); with IGROV1 ovarian, -79.8% (active); in the assay on HS 578T breast, -23.7% (active); in the assay with NCI/ADR-RES ovarian it was -40.6% (active).

As to `Cc1ccc2c(c1)nc(-c1ccccc1)n2CC(=O)N=Nc1c(O)[nH]c2ccc(Cl)cc12`, the growth in the assay on SK-MEL-2 melanoma was -75.4% (active); in the assay on EKVX NSCLC it was -31.9% (active); in the assay with UO-31 renal, -89.6% (active); in the assay on TK-10 renal it was -15.1% (active); with ACHN renal, -89.5% (active); in the assay on CAKI-1 renal, -42.6% (active). The growth is -71.1% (active) in the assay with A498 renal; 4.22% (active) in the assay with CCRF-CEM leukemia; -20.3% (active) with MOLT-4 leukemia; -20.7% (active) in the assay on SR leukemia; -17% (active) in the assay with RPMI-8226 leukemia; -66.9% (active) in the assay with OVCAR-8 ovarian. Besides, the growth is -52.5% (active) in the assay with OVCAR-5 ovarian; -72.6% (active) in the assay on SK-OV-3 ovarian; -86% (active) in the assay on IGROV1 ovarian; -70.3% (active) with OVCAR-3 ovarian; -32.9% (active) with HS 578T breast; -73% (active) in the assay with NCI/ADR-RES ovarian.

The values are drawn from PubChem BioAssay (NCI).
